Hit rate of the full screen: of about 310,000 compounds, about 14,000 (4.5%) showed an effect of 50% or more. Effects have a minus sign here. The entries come from a sample that favours strong results as a whole.
Target: human ether-à-go-go-related gene (hERG) potassium channel (human, UniProt Q12809)
Assay: primary screen, population patch clamp on CHO cells stably expressing hERG; higher = less effect of the substance
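Also: peak tail current of the secondary pulse compared with the same well before compound.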

human ether-à-go-go-related gene (hERG) potassium channel, sequence (Q12809 whole entry, looked up): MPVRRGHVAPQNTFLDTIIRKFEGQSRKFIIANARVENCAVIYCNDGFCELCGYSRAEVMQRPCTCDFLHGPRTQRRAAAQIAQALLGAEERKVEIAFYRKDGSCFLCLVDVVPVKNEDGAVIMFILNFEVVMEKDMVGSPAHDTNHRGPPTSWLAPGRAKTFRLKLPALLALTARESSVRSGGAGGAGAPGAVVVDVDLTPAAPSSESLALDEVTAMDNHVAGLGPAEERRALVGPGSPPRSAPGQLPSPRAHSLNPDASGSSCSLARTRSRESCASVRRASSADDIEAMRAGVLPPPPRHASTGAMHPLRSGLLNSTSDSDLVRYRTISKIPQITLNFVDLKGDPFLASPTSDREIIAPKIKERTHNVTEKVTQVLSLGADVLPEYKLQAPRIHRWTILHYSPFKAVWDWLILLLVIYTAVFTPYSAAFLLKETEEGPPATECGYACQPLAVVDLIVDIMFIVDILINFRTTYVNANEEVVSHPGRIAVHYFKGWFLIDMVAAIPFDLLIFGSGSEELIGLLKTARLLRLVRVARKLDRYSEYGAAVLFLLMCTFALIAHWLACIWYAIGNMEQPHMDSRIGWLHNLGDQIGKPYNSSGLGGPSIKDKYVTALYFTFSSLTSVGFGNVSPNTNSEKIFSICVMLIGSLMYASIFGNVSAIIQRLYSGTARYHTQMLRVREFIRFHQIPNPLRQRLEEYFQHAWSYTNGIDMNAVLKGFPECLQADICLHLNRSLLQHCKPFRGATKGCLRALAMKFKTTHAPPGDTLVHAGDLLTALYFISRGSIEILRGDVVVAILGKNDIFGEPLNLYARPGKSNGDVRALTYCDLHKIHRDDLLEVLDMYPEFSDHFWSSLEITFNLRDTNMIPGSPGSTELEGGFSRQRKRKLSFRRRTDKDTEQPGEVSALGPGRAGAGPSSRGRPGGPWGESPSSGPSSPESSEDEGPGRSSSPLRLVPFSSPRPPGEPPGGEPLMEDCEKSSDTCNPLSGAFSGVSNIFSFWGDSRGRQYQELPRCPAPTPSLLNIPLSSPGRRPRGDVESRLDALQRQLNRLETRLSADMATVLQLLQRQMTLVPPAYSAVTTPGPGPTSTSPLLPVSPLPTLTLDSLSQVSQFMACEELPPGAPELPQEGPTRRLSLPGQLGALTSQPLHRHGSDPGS

Row | SMILES | hERG current change (%, negative = inhibition) at 10uM [%]
1 | Cc1ccc(OCC(=O)N2CCC(Cc3ccccc3)CC2)c([N+](=O)[O-])n1 | -67.7
2 | COc1ccc(OC)c(-c2cc(C(=O)NCCN3CCOCC3)no2)c1 | -5
3 | Cc1cccc(C)c1NC(=O)CN(C)CC(=O)Nc1sc2c(c1C(N)=O)CCC2 | -33.9
4 | O=C(CSc1nnc(-c2cccnc2)n1Cc1ccco1)c1ccc(Br)cc1 | -63.8
5 | COC(=O)CC1(CC(=O)OC)C(=O)N(c2ccccc2)C(=O)N(c2ccccc2)C1=O | 11.7
6 | Cn1c(CC(=O)Nc2ccccc2F)nnc1SCC(=O)Nc1nccs1 | 18.6
7 | CC1CC(C)CN(CC(=O)N2CCCc3c2c(=O)oc2ccc(OCc4ccccc4)cc32)C1 (stereo not shown) | -4.71
8 | CSCc1nnc2n1-c1ccc(Cl)cc1C(c1ccccc1)=NC2 | -17
9 | COc1cc(C(CCN2CCCC(C)C2)c2c(OC)cc(OC)c3c(-c4ccccc4)cc(=O)oc23)cc(OC)c1OC (stereo not shown) | -38.7
10 | Cc1nc2ccc(NC(=O)c3cccs3)cc2c(=O)n1Cc1ccc(Cl)cc1 | 9.84
11 | COc1ccc2nc(NC(=O)Cn3cnc4c(=O)n(C)c(=O)n(C)c43)sc2c1 | -67.9
12 | O=C(NC1CCCN(CCc2ccccc2)C1)c1c[nH]c2ccccc12 (stereo not shown) | -68.2
13 | O=C(c1cc(-c2ccccc2)n[nH]1)N1CCc2c([nH]c3ccccc23)C1c1ccccn1 (stereo not shown) | 14.5
14 | Cc1cc(C)c2c(SC(C)C)nc(N)nc2n1 | -4.12
15 | COc1ccc(/C=C/CN2CCN(Cc3ccccc3)C(CCO)C2)cc1 (stereo not shown) | -51.9
16 | CC1CCN(CCCNC(=O)C2CCC(CNS(=O)(=O)c3ccccc3)CC2)CC1 (stereo not shown) | 5.02
17 | CCOc1ccc2nc(NC(=O)c3ccccn3)sc2c1 | 6.42
18 | COCCN=c1scc(-c2ccccc2)n1/N=C/c1c[nH]c2ccccc12 | 18.7
19 | O=c1[nH]c(=O)n(-c2ccccc2Cl)c(O)c1C=NCCN1CCCCC1 | 6.09
20 | Cc1ccc(S(=O)(=O)N2CCN(Cc3cc(=O)n4ccccc4n3)CC2)cc1C | -40.5
21 | CN1CCN(c2nc(Nc3ccccc3)nc(N)c2[N+](=O)[O-])CC1 | -40.6
22 | O=C(NCC(c1cccnc1)N1CCN(c2ccc(F)cc2)CC1)c1ccc(F)cc1 (stereo not shown) | -47.6

Row | SMILES | hERG current change (%, negative = inhibition) at 10uM [%]
23 | O/N=C/c1ccccc1OCc1ccc(Cl)cc1 | 5.5
24 | COc1ccc(-n2nnnc2SCc2nc3ccccc3s2)cc1 | -5.94
25 | COc1ccc([C@@H]2[C@@H]3C(=O)N(C(C)(C)C)C(=O)[C@@H]3[C@]3(Cc4ccc(Cl)cc4)C(=O)N(c4ccc(Br)cc4)C(=O)N23)cc1 | 2.7
26 | CCOC(=O)CSc1nc2cc(C(=O)N3CCC(C(N)=O)CC3)ccc2c(=O)n1C1CCCCC1 | -10.7
27 | CCCOc1ccc(N2C(=O)CC(N(CCc3ccccc3)C(=O)c3ccccc3)C2=O)cc1 (stereo not shown) | 10.8
28 | O=C(Nc1nccs1)C1CCCN(S(=O)(=O)c2cccc3cccnc23)C1 (stereo not shown) | -3.72
29 | COC(=O)c1cc(Cl)cc2c(C)c(C3(O)CCCCC3)[nH]c12 | 15
30 | CC1(C(=O)Nc2nc3ccccc3s2)CC1(Br)Br (stereo not shown) | 13.5
31 | CCN1CCN(c2ncnc3scc(-c4ccc(C)cc4)c23)CC1 | -22.5
32 | CC/C(=N\NC(=O)c1c[nH]c2ccccc12)c1cccs1 | 10.9
33 | O=S(=O)(c1ccccc1C(F)(F)F)N1CCN(S(=O)(=O)c2ccccc2C(F)(F)F)CC1 | -2.32
34 | COc1cccc(NC(=O)CN2CCN(CC(=O)Nc3ccc(F)cc3)CC2)c1 | -80.3
35 | COc1ccc(S(=O)(=O)N2CCC(O)(c3ccc(Cl)cc3)CC2)cc1 | 24.2
36 | CCOc1ccc(OCCC(=O)N2CCc3cc(OC)c(OC)cc3C2)cc1 | -20.6
37 | COc1ccccc1CNC(=O)C(=O)NCC1OCCN1C(=O)c1cccs1 (stereo not shown) | 3.96
38 | CC(C)CSc1nnc2c3ccccc3n(C)c2n1 | -11.9
39 | COc1cccc(NS(=O)(=O)c2c(C)n(C)c(=O)n(C)c2=O)c1 | -19.9
40 | COc1ccc(CN(C)C(=O)c2ccc(NS(=O)(=O)c3ccc(F)cc3)cc2)c(OC)c1OC | -55.6
41 | c1ccc(SCc2cn(C[C@H]3CC[C@@H]([C@@H]4CC[C@H](Cn5cc(CSc6ccccc6)nn5)O4)O3)nn2)cc1 | -62.1
42 | CCO[C@H]1OC(C(=O)N2CCN(Cc3ccc4c(c3)OCO4)CC2)=C[C@@H](C2CCCCC2)[C@@H]1CCCO | -55.5
43 | Cc1cc(F)ccc1S(=O)(=O)N1CCCOC1CNC(=O)C(=O)NCc1cccnc1 (stereo not shown) | 7.92
44 | CCOC(=O)N1CCN(S(=O)(=O)c2ccc(C(=O)Nc3sc4c(c3C#N)CC(C)(C)NC4(C)C)cc2)CC1 | 14.6

Row | SMILES | hERG current change (%, negative = inhibition) at 10uM [%]
45 | O=C(CCC1CCCN(c2ncccn2)C1)N1CCN(c2ccccn2)CC1 (stereo not shown) | -23
46 | NS(=O)(=O)c1cc2c(cc1Cl)NCNS2(=O)=O | -12.3
47 | Cc1ccc(CSc2ncnc3c2cnn3-c2ccc(C)cc2)cc1 | 30.7
48 | CCc1nn(CC(=O)NCCCN2CCOCC2)c(=O)c2cc3sccc3n12 | 16.2
49 | COc1ccccc1-c1ccc(SCc2cccc(C)c2)nn1 | -26.6
50 | CCCOc1ccc(C(=O)NNC(=O)c2cccc(S(=O)(=O)N3CCN(C(C)=O)CC3)c2)cc1OC | -13.8
51 | O=C(Nc1ccc(S(=O)(=O)Nc2ncccn2)cc1)c1cccc(Br)c1 | 16.5
52 | Cc1ccc(-n2cc(-c3ccccc3)c3c(N4CCN(C)CC4)ncnc32)cc1 | -9.95
53 | COc1ccc(Cn2nnnc2C(c2ccc3ncccc3c2)N2CCN(C3CCCCC3)CC2)cc1 (stereo not shown) | -82.8
54 | Cn1c(NC(=O)C2c3ccccc3Oc3ccccc32)cc(=O)n(C)c1=O | -3.72
55 | CC(=O)Nc1c(O)nc(C)[nH]c1=O | 6.51
56 | COc1cc(CC(=O)N/N=C/c2ccccc2)c([N+](=O)[O-])cc1OC | 0.219
57 | CC(=O)NCCn1c(SCC(=O)c2ccc(Cl)cc2)nc2ccccc2c1=O | -4.33
58 | CN(C(=S)NC(=O)C1(C)CC1(Cl)Cl)c1ccccc1 (stereo not shown) | 16.7
59 | CN(Cc1ccc(N(C)C)cc1)C(=O)c1cc2ccccc2o1 | -18.5
60 | COc1ccc(C(=O)NC(=S)NNC(=O)c2ccccc2C)cc1 | 17.7
61 | Cc1cc(F)ccc1NS(=O)(=O)c1c(C)nc2scc(C)n2c1=O | -35.8
62 | O=c1c2[nH]c3ccc(Cl)cc3c2ncn1CCN1CCCCC1 | -68
63 | CCN(CC)CCn1c(=S)[nH]c2ncccc2c1=O | -20.5
64 | Cc1ccccc1C1NC(=S)NC2=C1C(=O)CC(C)(C)C2 (stereo not shown) | 18.5
65 | COc1ccc(S(=O)(=O)N/N=C(/C)c2ccco2)cc1 | -6.76
66 | CC(NC(=S)NCCc1ccccc1)C(c1cccs1)N1CCN(Cc2ccccc2)CC1 (stereo not shown) | -41.3

Row | SMILES | hERG current change (%, negative = inhibition) at 10uM [%]
67 | O=C(NCCNC(=O)c1cnccn1)c1ccc(Cl)c(Cl)c1 | -13.3
68 | O=C(NCCc1ccccc1)c1ccc(CS(=O)(=O)c2ccc(Br)cc2)o1 | 10.2
69 | CCN1CCCC1CNC(=O)c1cn(CC)c2ccc(S(=O)(=O)N3CCCCCC3)cc2c1=O (stereo not shown) | -66.5
70 | CCOC(=O)C1(CCOc2ccccc2)CCN(Cc2ccc(O)cc2)CC1 | -85.1
71 | Cc1cc(C(=O)NCCCN2CCN(c3cc(Cl)ccc3C)CC2)n(-c2ccccc2)n1 | -89.2
72 | COC(=O)c1ccccc1NC(=O)CN1CCC(NC(=O)c2ccccc2C)CC1 | -39.9
73 | CCOC(=O)N1CCN(C(=O)c2cccn3c(=O)c4cc(Cl)ccc4nc23)CC1 | -65.7
74 | CCc1nn(CC(=O)NCCCN2CCCC2=O)c(=O)c2cc3sccc3n12 | -12.3
75 | COC(=O)c1ccccc1NC(=O)CN1CCC(NC(=O)c2ccc(C)cc2)CC1 | 8.67
76 | CC1CC(C)CN(C(=O)CCC(=O)Nc2nnc(C(C)C)s2)C1 (stereo not shown) | 12.6
77 | COc1cccc(OCCOCC(O)CN2CCN(Cc3ccc(Cl)cc3)CC2)c1.Cl (stereo not shown) | -72.3
78 | CCCC(=O)Nc1ccc(C)c(O)c1 | 4.76
79 | Cc1nnc(-c2ccccc2)nc1N1CCOCC1 | -10.2
80 | C/C(=N\NC(=O)c1cccc(S(=O)(=O)N2CCOCC2)c1)c1ccc(C#N)cc1 | -52.6
81 | Cn1c(SCC(=O)NCc2ccco2)nc2ccccc2c1=O | -23.6
82 | CCCCC(CC)C(=O)Nc1ccc(Nc2ccccc2)cc1 (stereo not shown) | -12.8
83 | OCCC1CN(Cc2ccccc2-c2ccco2)CCN1Cc1ccccc1 (stereo not shown) | -35.7
84 | COc1cccc(/C=N/NC(=O)Cn2nc(C)c([N+](=O)[O-])c2C)c1O | -13.1
85 | Cc1nc2ccc(NC(=O)c3cccs3)cc2s1 | 19.8
86 | Cc1ccc(CSCc2ccc(C(=O)NC3CC3)o2)cc1 | -5.31
87 | CSCCC(NC(=O)c1ccc(Cl)cc1Cl)C(=O)NCc1ccccn1 (stereo not shown) | -8.59
88 | C=CCn1c(-c2cccnc2Cl)nc2ccccc21 | 8.48
